Bioassay records: PubChem, National Center for Advancing Translational Sciences (NCATS)
BLM inh = inhibitors of human Bloom syndrome helicase BLM; P54132; recombinant BLM DNA unwinding, fluorescence dequenching; Potency, µM (highest dose often 56.1 µM), without a hit: at the highest dose activity change, negative = inhibition, usual class: inhibitors; actives 0.2% (n = 350,000); AID 2528;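 note: potency is the fitted concentration of half-maximal effect; plate controls were vehicle for no effect and no enzyme for full effect; nearly all actives have a fitted effect of over 35% in size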
PI5P4K alpha inh = inhibitors of human PI5P4K alpha; P48426; PI5P4Kalpha enzyme, ADP-Glo luminescence, 60 min; hits give low values; max response, %; actives 1.2% (n = 330,000); AID 652105; active = max response of -50% or lower; inconclusive = between -30% and -50%; inactive = -30% or higher; note: value at the top dose of about 77 µM
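ADP-Glo luminescence end-point after a 60 min room-temperature kinase reaction. PI5P4Kalpha and substrate in HEPES pH 7.4 buffer with EGTA, 0.1% CHAPS and 5% DMSO; ATP at 5 microM final.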
KAT2A inh = blocks human GCN5L2 histone acetyltransferase; Q92830; GCN5L2 HAT assay, ThioGlo1 CoA-SH fluorescence; Potency, µM (doses to about 58.9 µM), for inactives: at the highest dose activity change, negative = inhibition, actives largely listed as inhibitors; actives 0.21% (n = 390,000); AID 504327; note: potency is the fitted concentration of half-maximal effect
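GCN5L2 (20 nM) in 50mM HEPES pH 7.5, 0.1mM EDTA, 0.01% Tween-20 preincubated 15 min with compounds at room temperature. Reaction started with H3(1-25) 75uM, acetyl-CoA 70uM, ThioGlo1 50uM; CoA-thiol fluorescence (Ex340/Em540) read at 0 and 20 min.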
FEN1 inhibitor = inhibitors of human flap endonuclease 1. P39748. Recombinant FEN1 flap cleavage, fluorescence, 15 min. Potency, µM (series often up to 114 µM), for the others: at the highest dose activity change, negative = inhibition, actives largely listed as inhibitors. actives 0.35% (n = 390,000). AID 588795; note: potency is the fitted concentration of half-maximal effect; nearly all actives have a fitted effect of over 65% in size
Target sequence (P39748 whole entry, looked up): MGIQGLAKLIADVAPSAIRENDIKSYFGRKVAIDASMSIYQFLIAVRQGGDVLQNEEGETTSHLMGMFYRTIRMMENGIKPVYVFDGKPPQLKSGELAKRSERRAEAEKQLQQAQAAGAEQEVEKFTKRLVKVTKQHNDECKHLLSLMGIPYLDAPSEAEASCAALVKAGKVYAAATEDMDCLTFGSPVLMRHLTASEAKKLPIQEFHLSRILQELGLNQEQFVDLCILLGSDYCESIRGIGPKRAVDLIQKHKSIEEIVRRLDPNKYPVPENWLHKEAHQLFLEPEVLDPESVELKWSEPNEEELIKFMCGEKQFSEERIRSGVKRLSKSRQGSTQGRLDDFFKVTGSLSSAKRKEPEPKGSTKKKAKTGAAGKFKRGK
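FEN1 at 10 nM, compound pretreatment for 15 min (room temperature), 50 nM final substrate to initiate; endpoint reads at 0 and 15 min; DMSO-only plates used as vehicle background.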
APE1 inh-1 = inhibitors of human APE1 endonuclease; recombinant APE1, TAMRA/BHQ-2 abasic DNA cleavage fluorescence; Potency, µM (highest dose often 65.8 µM), without a hit: top-dose activity change, negative = inhibition, hits mostly inhibitors; actives 0.35% (n = 350,000); AID 2517;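 note: potency is the fitted concentration of half-maximal effect; plate controls were vehicle for no effect and reference inhibitor for full effect; nearly all actives have a fitted effect of over 55% in size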
Target sequence (P27695 whole entry, looked up): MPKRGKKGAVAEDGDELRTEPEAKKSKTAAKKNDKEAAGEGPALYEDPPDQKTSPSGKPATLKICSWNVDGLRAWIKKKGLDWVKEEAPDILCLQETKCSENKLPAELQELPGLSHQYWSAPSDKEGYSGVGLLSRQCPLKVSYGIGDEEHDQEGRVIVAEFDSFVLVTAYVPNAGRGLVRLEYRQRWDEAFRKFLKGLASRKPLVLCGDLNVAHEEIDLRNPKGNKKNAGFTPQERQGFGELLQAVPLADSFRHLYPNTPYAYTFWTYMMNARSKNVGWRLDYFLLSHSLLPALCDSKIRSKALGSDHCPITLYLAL
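Readout is kinetic fluorescence (ex 525, em 598 nm) from cleavage of 50 nM TAMRA/BHQ-2 THF abasic duplex by 0.75 nM APE1, compound added 15 min beforehand at RT.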
RECQ1 inh = blocks DNA unwinding by human RECQ1. actives 0.54% (n = 240,000). Potency, µM (highest dose often 57.3 µM), inactives show at the highest dose activity, negative = inhibition, most hits filed as inhibitors. RECQ1 DNA unwinding, red fluorescence kinetic read. AID 2549;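 note: potency is the fitted concentration of half-maximal effect; plate controls were vehicle for no effect and no enzyme for full effect; nearly all actives have a fitted effect of over 30% in size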
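50 nM RECQ1T1 preincubated 15 min with compound in Tris pH 8.0 buffer with MgCl2, DTT, Tween-20 and 2.5 ug/ml poly(dI-dC); started with 200 nM TAMRA/BHQ-2 forked duplex and 2 mM ATP. Unwinding read as fluorescence (525/598 nm), two reads 2 h apart.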
EndoIV counter = blocks E. coli endonuclease IV DNA cleavage; shares compounds with APE1 inh-1; E. coli Endo IV, fluorogenic AP-site DNA cleavage; Potency, µM (series often up to 27.1 µM), without a hit: top-dose activity change, negative = inhibition, actives largely listed as inhibitors; actives 4% (n = 560);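 note: potency is the fitted concentration of half-maximal effect; plate controls were uninhibited enzyme wells for no effect and no enzyme buffer wells for full effect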
APE1 inh-2 = APE1 (human) endonuclease inhibition, confirmation; actives 44% (n = 750); purified APE1, fluorogenic abasic-site DNA cleavage; shares compounds with APE1 inh-1; AID 2572; Potency, µM (titrated, usually from 57.1 µM), inactives show top-dose activity change, negative = inhibition, actives largely listed as inhibitors; note: potency is the fitted concentration of half-maximal effect; nearly all actives have a fitted effect of over 30% in size
* hit, by the source's call; i = inactive; u = inconclusive; x = not tested or not shown; ! = a repeat was not active; [ ] = remark or other dose. An excerpt weighted towards active compounds, which were near 1.5% of everything screened. Unless noted, calls come from the whole dose curve; as a rule, active = well fitted curve in the direction sought with a large enough effect; inconclusive = small, poorly fitted or top-dose-only effect, or another doubt; inactive = no such curve, though single readings can be large; an effect the other way counts as inactive or inconclusive. Unless noted, % is set by controls: 0 for no effect and ±100 for the full control effect.

SMILES	BLM inh	PI5P4K alpha inh	KAT2A inh	FEN1 inhibitor	APE1 inh-1	RECQ1 inh	others
O=C1NC(=O)N(CCc2ccc(F)cc2)C(=O)/C1=C/c1cccs1	-7%	-74*	-21%	-19%	-9%	-2%
Cc1ccc(NS(=O)(=O)c2ccc(Cl)c(N=Nc3c(O)[nH]c(=O)[nH]c3=O)c2)cc1Cl	x	u	-12%	45µM*	11%	x
Cc1ccc(/C=C2\C(=O)NC(=S)N(c3ccc(F)cc3)C2=O)s1	-2%	-82*	-24%	3%	4%	-2%
CC(C)n1c(=O)c(C=Nc2ccc(Cl)cc2)c(O)n(Cc2ccco2)c1=O	-11%	x	-6%	x	-2%	1%
C#CCO	x	x	x	x	5%	-8%
O=C1NC(=O)C(=Cc2ccc(Oc3ccc([N+](=O)[O-])cc3)cc2)C(=O)N1	-2%	-58*	11%	-10%	6%	6%
CCC1(C)OC(c2ccccc2)=C/C(=C/C=C2C(=O)NC(=O)NC2=O)O1 (configuration not stated)	-23%	-16	-1%	-11%	5%	8.9µM*
Cc1ccc(-c2nc(N3CCOCC3)s[n+]2-c2ccccc2)cc1	5%	-69*	u	1%	13%	-3%
CCCCCc1cc(O)c2c(c1)OC(C)(C)C1CC=C(C)CC21 (configuration not stated)	-11%	x	-15%	x	x	x
O=c1[nH]c(=S)n(-c2ccccc2)c(O)c1/C=N/N1CCCCC1c1cccnc1 (configuration not stated)	-5%	-3	-18%	-8%	u	25µM*
O=C(/C=C/c1ccccc1)c1c(O)n(CCc2ccccc2)c(=O)[nH]c1=O	-1%	-27	-6%	8%	2%	-4%
c1cc[n+]2c(c1)-c1cccc[n+]1CC2	5%	x	39%	x	20%	2%
COCCN(C(=O)CCl)c1c(C)cccc1C	-2%	x	6%	x	u	-1%
COc1ccccc1-n1c(O)c(/C=N/NC(=S)Nc2ccccc2)c(=O)[nH]c1=S	1%	-61*	-6%	12%	-6%	-5%
CC(C)=CCCC1(C)C=Cc2c(O)c3c(c(CC=C(C)C)c2O1)OC12C(=CC4CC1C(C)(C)OC2(C/C=C(/C)C(=O)O)C4=O)C3=O (configuration not stated)	28µM*	x	32µM*	x	1%	i
C=CCN1C(=O)/C(=C/c2cccs2)C(=O)NC1=S	0%	-86*	29%	-8%	3%	-15%
COc1cccc(N2C(=O)/C(=C/c3ccc(C)o3)C(=O)NC2=S)c1	-13%	-59*	-20%	u	34%	x
CC1=CC2/C=C(\C)CCC(O)C(O)/C=C/C(=O)C23C(=O)NC(CC(C)C)C3C1C (configuration not stated)	-8%	-26	-2%	-11%	-1%	-20%
O=C(Nc1cccc(C(=O)Nc2cc(C(=O)Nc3ccc([S+](=O)([O-])[O-])c4cc([S+](=O)([O-])[O-])cc(SOOO)c34)ccc2F)c1)Nc1cccc(C(=O)Nc2cc(C(=O)Nc3ccc([S+](=O)([O-])[O-])c4cc([S+](=O)([O-])[O-])cc([S+](=O)([O-])[O-])c34)ccc2F)c1	126%	x	-23%	x	2.8µM*	11µM*
Cc1nc(Cl)sc1C(=O)Nc1ccc2ccccc2c1	-1%	2	-7%	0%	17%	i
Cn1cccc1/C=C1\C(=O)NC(=O)N(Cc2ccccc2Cl)C1=O	u	-69*	-19%	u	-9%	u
CCCCC/C=C\C/C=C\C/C=C\C/C=C\CCCC(=O)O	u	x	22µM*!	x	u	2.2µM*!
C=CCOC(C)=O	x	x	x	x	-3%	-13%
Cc1ccc(/C=C2/C(=O)NC(=O)N(CCc3ccc(F)cc3)C2=O)o1	-2%	-67*	-14%	5%	6%	-12%
C1=NCCc2c1[nH]c1ccccc21	x	1	x	-3%	x	x
Brc1c(Br)c(Br)c2n[nH]nc2c1Br	u	x	28µM*	u	-7%	u
C/C1=C\[C@@H](C)C/C=C/[C@H]2[C@@H]3O[C@]3(C)[C@@H](C)[C@H]3[C@H](Cc4c[nH]c5ccccc45)NC(=O)[C@]32C(=O)/C=C/C(=O)[C@@H]1O	-15%	u	-1%	-2%	16µM*	i
Cc1ccc(C(c2sc3nc(C)nn3c2O)N2CCOCC2)cc1 (configuration not stated)	0%	6	-1%	u	1%	i
O=C(Nc1ccc2ccccc2c1)c1nn(C23CC4CC(CC(C4)C2)C3)cc1Br	1%	x	-3%	16%	4.5µM*	-8%
CC(C)CCCC1(C)C=Cc2c(O)c3c(c(CCC(C)C)c2O1)OC12C(CC4CC1C(C)(C)OC2(CCC(C)C(=O)O)C4O)C3=O (configuration not stated)	-10%	x	u	x	-6%	i
